Compounds with a hit are over-represented: about 12% of the library has one in this group of screens.
BAZ2B inh = blocks human BAZ2B. hit rate 4.4% among 360,000. Q9UIF8. AlphaScreen BAZ2B-H3K14Ac peptide displacement. Potency, µM (top dose mostly 114 µM), for inactives: at the highest dose activity change, negative = inhibition, hits mostly inhibitors; also: potency is read from the fitted curve at half-maximal effect; % is scaled to controls: 0 for no effect and ±100 for the full control effect; nearly all actives have a fitted effect of over 60% in size
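BAZ2B 50 nM plus b-H3(5-23)K14Ac 50 nM, PBS pH 7.4/0.01% Tween-20, 30 min RT; compound added (max 110 uM), 30 min RT; streptavidin donor/Ni-chelate acceptor beads 10 ug/mL final, 20 min dark; AlphaScreen read.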
TDP1 block = TDP1 (human) enzyme inhibition. hit rate 0.28% among 350,000. AID 485290. Q9NUW8. Potency, µM (top dose mostly 130 µM), for the others: top-dose activity change, negative = inhibition, hits mostly inhibitors. recombinant TDP1, AlphaScreen DNA substrate cleavage; also: potency is read from the fitted curve at half-maximal effect; % is scaled to controls: 0 for no effect and ±100 for the full control effect; nearly all actives have a fitted effect of over 40% in size
Target sequence (Q9NUW8 whole entry, looked up): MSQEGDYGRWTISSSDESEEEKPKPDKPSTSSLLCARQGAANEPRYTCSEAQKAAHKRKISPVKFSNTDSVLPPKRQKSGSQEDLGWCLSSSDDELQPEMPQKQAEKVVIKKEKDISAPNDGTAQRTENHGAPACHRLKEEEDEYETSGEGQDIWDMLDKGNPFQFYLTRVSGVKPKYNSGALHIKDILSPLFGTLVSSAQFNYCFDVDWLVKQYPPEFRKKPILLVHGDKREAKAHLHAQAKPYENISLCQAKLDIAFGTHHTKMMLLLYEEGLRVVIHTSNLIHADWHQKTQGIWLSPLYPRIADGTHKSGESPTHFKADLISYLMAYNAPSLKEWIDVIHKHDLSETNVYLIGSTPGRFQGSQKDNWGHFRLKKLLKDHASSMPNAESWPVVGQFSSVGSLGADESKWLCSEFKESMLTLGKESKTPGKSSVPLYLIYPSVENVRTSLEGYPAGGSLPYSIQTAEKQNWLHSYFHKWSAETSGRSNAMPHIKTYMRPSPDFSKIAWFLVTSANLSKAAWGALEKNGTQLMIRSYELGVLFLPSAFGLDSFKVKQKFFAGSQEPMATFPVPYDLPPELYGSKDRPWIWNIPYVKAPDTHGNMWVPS
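Enzyme-compound mixtures sat 15 min at room temperature, followed by a 5 min reaction with 15 nM final substrate and 10 min with AlphaScreen beads. Recombinant human Tdp1 was used at 1 nM final.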
G9a inh-1 = blocks human histone lysine methyltransferase G9a; Q96KQ7; G9a H3K9 monomethylation, AlphaScreen, 2 h; Potency, µM (doses to about 102 µM), for the others: top-dose activity, negative = inhibition, actives largely listed as inhibitors; hit rate 8.8% among 350,000; AID 504332; also: potency is read from the fitted curve at half-maximal effect; % is scaled to controls: 0 for no effect and ±100 for the full control effect; nearly all actives have a fitted effect of over 75% in size
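G9a (20 nM) was preincubated 15 min with compound, then reacted 2 h at room temperature with 500 nM biotin-H3K9 peptide and 20 µM SAM. Monomethyl-H3K9 detected by AlphaScreen using anti-H3K9me1 antibody.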
HP1b chromo inh = HP1-beta chromodomain-methylated histone interaction inhibition. P83916. AlphaScreen HP1-beta / biotin-H3K9me3 peptide binding. Potency, µM (series often up to 114 µM), for the others: at the top dose activity change, negative = inhibition, actives largely listed as inhibitors. hit rate 0.56% among 390,000; also: potency is read from the fitted curve at half-maximal effect; nearly all actives have a fitted effect of over 70% in size
Target sequence (P83916 whole entry, looked up): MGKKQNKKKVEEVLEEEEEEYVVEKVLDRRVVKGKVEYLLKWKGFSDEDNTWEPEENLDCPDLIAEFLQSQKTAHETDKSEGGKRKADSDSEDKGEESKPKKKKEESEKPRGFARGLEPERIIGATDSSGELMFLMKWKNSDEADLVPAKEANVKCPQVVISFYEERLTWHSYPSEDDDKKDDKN
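AlphaScreen: HP1-beta (50 nM) preformed 30 min with biotin-H3(1-18)K9me3 peptide (50 nM) in PBS pH 7.4, 0.01% Tween-20. Compound added for 30 min at RT, then streptavidin donor/nickel chelate acceptor beads (10 ug/mL) for 30 min.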
JMJD2A Tudor inh = blocks the human JMJD2A Tudor domain. O75164. AlphaScreen JMJD2A-Tudor / H3K4me3 peptide binding. AID 504339. Potency, µM (doses to about 114 µM), without a hit: top-dose activity change, negative = inhibition, hits mostly inhibitors. hit rate 4.4% among 390,000; also: potency is read from the fitted curve at half-maximal effect; % is scaled to controls: 0 for no effect and ±100 for the full control effect; nearly all actives have a fitted effect of over 50% in size
Sfp inh = Sfp phosphopantetheinyl transferase inhibition. Biochemical Sfp PPTase activity, qHTS. hit rate 3.5% among 310,000. Q9F4F7. Potency, µM, for the others: largest response in the series, negative = inhibition, actives largely listed as inhibitors;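 also: the enzyme is Sfp with the accession as filed and its product quenches rhodamine fluorescence; potency is read from the fitted curve at half-maximal effect; 0% = enzyme reaction without inhibitor and -100% = no enzyme wells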
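Fluorescence-quenching assay with 15 nM Sfp, 5 uM rhodamine-CoA and 12.5 uM BHQ-2-labelled ybbR peptide in pH 7.6 Hepes/MgCl2 buffer. Enzyme was pre-incubated with compound for 15 min at room temperature. Rate was taken from the 30-min fluorescence change (525/598 nm).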
Sfp inh conf = confirmation of Bacillus subtilis Sfp PPTase inhibitors | shares compounds with Sfp inh | hit rate 79% among 380 | Sfp PPTase enzymatic assay, qHTS titration | AID 2701 | Potency, µM (top dose mostly 114 µM), without a hit: at the top dose activity change, negative = inhibition, actives largely listed as inhibitors;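 also: potency is read from the fitted curve at half-maximal effect; plate controls were uninhibited Sfp reaction for no effect and no enzyme control for full effect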
Sfp PPTase gel = Inhibits Bacillus subtilis Sfp phosphopantetheinyl transferase; shares compounds with Sfp inh; purified Sfp, gel-based phosphopantetheinylation read-out; Potency, µM, most hits filed as inhibitors; hit rate 20% among 210;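 active = potency below 100 µM; inconclusive = dose-dependent response but potency above 100 µM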;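 also: band intensities scaled against SCH202676 control wells before curve fitting; potency is an IC50 for inhibitors of Sfp transfer activity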
JMJD2E inh-1 = blocks human JMJD2E demethylase activity. shares compounds with BAZ2B inh. JMJD2E demethylase, FDH-coupled NADH fluorescence. Potency, µM (doses to about 57 µM), without a hit: at the highest dose activity, negative = inhibition, usual class: inhibitors. hit rate 89% among 130. AID 493212
ME-1 prolif = ME-1 cell growth inhibition | shares compounds with BAZ2B inh | ME-1 cell proliferation, ATP luminescence, 48 h | Potency, µM (top dose mostly 56.1 µM), inactives show at the top dose activity change, negative = inhibition, actives largely listed as inhibitors | hit rate 20% among 140
JMJD2E inh-2 = JMJD2E (human) demethylase inhibition, confirmation; hit rate 93% among 140; shares compounds with JMJD2A Tudor inh; Recombinant JMJD2E, FDH-coupled NADH fluorescence (FDH is formaldehyde dehydrogenase); Potency, µM (doses to about 56.8 µM), for the others: top-dose activity change, negative = inhibition, most hits filed as inhibitors
FDH counter = FDH (Pseudomonas putida) inhibition counter-screen; shares compounds with JMJD2A Tudor inh; FDH enzyme assay, NADH fluorescence kinetic; Potency, µM (highest dose often 56.7 µM), without a hit: top-dose activity, negative = inhibition, actives largely listed as inhibitors; hit rate 10% among 140; AID 2680
G9a inh-2 = confirmation of human histone methyltransferase G9a inhibitors | shares compounds with JMJD2A Tudor inh | G9a H3K9 monomethylation, AlphaScreen, 2 h | Potency, µM, usual class: inhibitors | hit rate 89% among 370 | AID 588344; also: potency is read from the fitted curve at half-maximal effect; nearly all actives have a fitted effect of over 65% in size
* = called active by the depositor; i = inactive; ? = inconclusive; . = not tested or not shown; ! = not confirmed by another sample; [ ] = dose if it differs, or a comment. Unless noted, calls follow the shape of the dose curve; as a rule, active = well fitted curve in the direction sought with a large enough effect; inconclusive = small, poorly fitted or top-dose-only effect, or another doubt; inactive = no such curve, though single readings can be large; an effect the other way counts as inactive or inconclusive.

SMILES	BAZ2B inh	TDP1 block	G9a inh-1	HP1b chromo inh	JMJD2A Tudor inh	Sfp inh	others
CC(C)c1cc2c(c(O)c1O)[C@@]1(C(=O)O)CCCC(C)(C)[C@@H]1CC2	.	12.2%	3.55µM*	.	.	1.41µM*	Sfp inh conf=2.64µM*;Sfp PPTase gel=i
COc1ccc(CCNCc2ccncc2)cc1OC	50.1µM*	1.1%	2.51µM*	?	11.2µM*	44.7µM*	G9a inh-2=44.7*
COc1ccc(OCC(=O)N2CCN(Cc3cccc(OC)c3OC)CC2)cc1	50.1µM*	.	2µM*	?	7.94µM*	.	G9a inh-2=28.9*
O=C(CCC(=O)Nc1ccccc1Cl)N/N=C/c1ccccc1	4.6%	2.6%	7.6%[59 µM]	41.3%	-5.9%	-2.4%
C[C@@H]1O[C@H](C[N+](C)(C)C)C[C@@H]1O	.	4.9%	15.5%[59 µM]	.	.	22.4%
CC(C)Nc1ccc(Nc2ccccc2)cc1	28.2µM*	3.6%	1.58µM*	44.7µM*	50.1µM*	8.91µM*	Sfp inh conf=10.5µM*;Sfp PPTase gel=?
Cc1cccc(N2CCc3c2nc2ccccc2c3N)c1	?	3.1%	?	?	3.16µM*!	28.2µM*	Sfp inh conf=26.4µM*;Sfp PPTase gel=i
COc1ccc(CN2CCN(Cc3ccccc3OC)CC2)cc1	25.1µM*	.	2µM*	?	3.98µM*	?	G9a inh-2=3.56*
CCOC(=O)C1=CC(=C2C(=O)N(CC)C(=S)N(CC)C2=O)c2ccccc2O1	?	8.1%	25.1µM*	?	-26.1%	50.1µM*	Sfp inh conf=59.1µM*;Sfp PPTase gel=i
C[N+](C)(C)CCCl	.	4.9%	.	.	.	11.7%
CC(C)[C@@]1(NC(=O)[C@H]2CC3c4cccc5[nH]cc(c45)C[C@H]3N(C)C2)O[C@@]2(O)C3CCCN3C(=O)[C@@H](Cc3ccccc3)N2C1=O (stereo partly specified)	.	14.6%	12.6µM*!	.	.	79.4µM*!	ME-1 prolif=?
ClC1=C(Cl)C2(Cl)C(CBr)CC1(Cl)C2(Cl)Cl (stereo unspecified)	.	14.0%	0.1%[12.7 µM]	.	.	-0.5%
C=CCOCC1CO1 (stereo unspecified)	.	9.9%	.	.	.	.
Cc1cccc(OCC(=O)N2CCN(Cc3ccncc3)CC2)c1	17.8µM*	.	2.51µM*	-40.2%	1.26µM*	?	G9a inh-2=8.93*
Cc1ccc(OP(=O)(Oc2ccc(C)cc2)Oc2ccc(C)cc2)cc1	.	-10.4%	.	.	.	.
O=c1c2ccccc2[nH]c(=S)n1-c1cccnc1	-1.6%	3.5%	.	55.4%	-5.6%	-6.5%
N[C@H](CCP(=O)(O)O)C(=O)O	.	-14.1%[56.1 µM]	.	.	.	-25.3%
Oc1cccc2cc(N3CCNCC3)cnc12	.	.	.	.	.	.	JMJD2E inh-1=?;JMJD2E inh-2=?;FDH counter=0.0%
C[C@H](N)[C@H](O)c1ccc(O)c(O)c1	.	?	1.58µM*	.	.	35.5µM*	Sfp inh conf=?;Sfp PPTase gel=74.5µM*
CN(C)c1ccc(NC(=O)Oc2ccccc2)cc1	44.7µM*	10.4%	1.58µM*	-40.1%	?	79.4µM*	G9a inh-2=1.42*
O=C(Cc1ccc(N(CCCl)CCCl)cc1)NC(Cc1ccc(Cl)cc1)C(=O)O (stereo unspecified)	-9.3%	5.3%	?	45.5%	-9.6%	12.4%
CCOC(=O)C1CCN(/C=C2/C(=O)NC(=O)N(c3cccc(C)c3C)C2=O)CC1	?	4.9%	.	28.1%	-11.7%	?
C[N+]1([O-])[C@@H]2CC[C@H]1CC(OC(=O)[C@@H](CO)c1ccccc1)C2 (stereo partly specified)	.	12.8%[21 µM]	22.1%[5.15 µM]	.	.	-10.8%
COc1cc2c3cc1Oc1c(OC)c(OC)cc4c1[C@@H](Cc1ccc(OC(=O)c5ccc([N+](=O)[O-])cc5)c(c1)Oc1ccc(cc1)C[C@@H]3N(C)CC2)N(C)CC4	.	10.8%	.	.	.	?
CCCCn1c(O)c(/C=N/NC(=O)c2ccncc2)c(=O)[nH]c1=O	?	8.2%	.	41.0%	?	-5.0%
C=C1CC2C(CC[C@]3(C)C(=O)CCC23)[C@]2(C)C=CC(=O)C=C12 (stereo partly specified)	.	9.0%	21.2%[59 µM]	.	.	5.4%

Source: PubChem BioAssay
